Laboratory results reported in PubChem BioAssay AID1159580 (chemical genetic matrix, 2015).
Values joined by “and” are separate entries in the source; they are usually repeats but may differ in a detail not shown here. Equal values may be shown once. The campaign covered roughly 5,500 compounds. About 2,000 (36%) were called active. Inconclusive results (about 18%) are left out. The list shows a part of the results. A number with no mark means an inactive call. Rule as the data show it: active = normalized growth mostly below about 0.91 (no sharp cut-off); inconclusive = no clear call, values can overlap the other calls; inactive = mostly above about 0.92.

Test: chemical genetic growth profiling, strain panel (AID 1159580);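 also: tested at 20 µM; growth read once vehicle control cultures reached saturation at 30 °C; 1 = growth at the plate median or of vehicle wells; lower values mean less growth of the strain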
Settings: S. cerevisiae deletion strains, growth OD

SMILES: CC(=O)N(O)CCCCCNC(=O)CCC(=O)N(O)CCCCCNC(=O)CCC(=O)N(O)CCCCCN
- normalized growth (locus YAL013W, strain DEP1, active compounds read low): 0.997
- normalized growth (locus YAL021C, strain ccr4, active compounds read low): 0.959
- normalized growth (locus YAL026C, strain drs2, active compounds read low): 1
- normalized growth (locus YAL030W, strain snc1, active compounds read low): 1
- normalized growth (locus YBL061C, strain skt5, active compounds read low): 1
- normalized growth (locus YBR009C, strain hhf1, active compounds read low): 1
- normalized growth (locus YBR021W, strain FUR4, active compounds read low): 0.845 (active)
- normalized growth (locus YBR023C, strain chs3, active compounds read low): 1.02
- normalized growth (locus YBR171W, strain sec66, active compounds read low): 1.01
- normalized growth (locus YBR229C, strain ROT2, active compounds read low): 1.01
- normalized growth (locus YBR231C, strain swc5, active compounds read low): 0.967
- normalized growth (locus YBR279W, strain paf1, active compounds read low): 0.99
- normalized growth (locus YCL011C, strain gbp2, active compounds read low): 1.04
- normalized growth (locus YCL016C, strain dcc1, active compounds read low): 1.03
- normalized growth (locus YCL029C, strain bik1, active compounds read low): 1.04
- normalized growth (locus YCL069W, strain vba3, active compounds read low): 0.994
- normalized growth (locus YCR088W, strain abp1, active compounds read low): 1.02
- normalized growth (locus YDL005C, strain med2, active compounds read low): 1.01
- normalized growth (locus YDL035C, strain GPR1, active compounds read low): 0.987
- normalized growth (locus YDL040C, strain nat1, active compounds read low): 1
- normalized growth (locus YDL074C, strain BRE1, active compounds read low): 0.907
- normalized growth (locus YDL101C, strain DUN1, active compounds read low): 1.01
- normalized growth (locus YDL185W, strain tfp1, active compounds read low): 0.967
- normalized growth (locus YDL192W, strain arf1, active compounds read low): 1.01
- normalized growth (locus YDR001C, strain nth1, active compounds read low): 1.03
- normalized growth (locus YDR069C, strain doa4, active compounds read low): 0.978
- normalized growth (locus YDR101C, strain arx1, active compounds read low): 1.04
- normalized growth (locus YDR137W, strain rgp1, active compounds read low): 1.12
- normalized growth (locus YDR150W, strain NUM1, active compounds read low): 1.01
- normalized growth (locus YDR159W, strain sac3, active compounds read low): 1.05
- normalized growth (locus YDR162C, strain NBP2, active compounds read low): 0.997
- normalized growth (locus YDR195W, strain ref2): 1.03
- normalized growth (locus YDR297W, strain sur2, active compounds read low): 0.997
- normalized growth (locus YDR318W, strain mcm21, active compounds read low): 1.02
- normalized growth (locus YDR334W, strain swr1, active compounds read low): 0.998
- normalized growth (locus YDR335W, strain msn5, active compounds read low): 0.987
- normalized growth (locus YDR388W, active compounds read low): 1.02
- normalized growth (locus YDR392W, strain spt3, active compounds read low): 1.2
- normalized growth (locus YDR502C, strain sam2, active compounds read low): 1.04
- normalized growth (locus YEL003W, strain gim4, active compounds read low): 0.961
- normalized growth (locus YEL037C, strain rad23, active compounds read low): 0.997
- normalized growth (locus YEL061C, strain CIN8 (second series), active compounds read low): 1.01
- normalized growth (locus YEL061C, strain CIN8, active compounds read low): 1.01
- normalized growth (locus YER015W, strain faa2, active compounds read low): 0.944
- normalized growth (locus YER016W, strain bim1, active compounds read low): 1.01
- normalized growth (locus YER110C, active compounds read low): 1.01
- normalized growth (locus YER111C, strain swi4, active compounds read low): 0.973
- normalized growth (locus YER155C, strain BEM2 (second series), active compounds read low): 1.06
- normalized growth (locus YER155C, strain BEM2, active compounds read low): 1.04
- normalized growth (locus YER167W, strain BCK2, active compounds read low): 1.05
- normalized growth (locus YFR010W, strain ubp6, active compounds read low): 0.986
- normalized growth (locus YGL078C, strain dbp3, active compounds read low): 1.07
- normalized growth (locus YGL086W, strain mad1, active compounds read low): 1.01
- normalized growth (locus YGL167C, strain pmr1, active compounds read low): 0.978
- normalized growth (locus YGL173C, strain kem1, active compounds read low): 0.99
- normalized growth (locus YGL227W, strain vid30, active compounds read low): 1.02
- normalized growth (locus YGL240W, strain doc1, active compounds read low): 1.01
- normalized growth (locus YGL248W, strain PDE1, active compounds read low): 0.987
- normalized growth (locus YGL253W, strain hxk2, active compounds read low): 0.989
- normalized growth (locus YGR078C, strain PAC10, active compounds read low): 0.983
- normalized growth (locus YGR135W, strain pre9, active compounds read low): 0.994
- normalized growth (locus YGR252W, strain gcn5, active compounds read low): 0.771
- normalized growth (locus YHR013C, strain ard1, active compounds read low): 0.984
- normalized growth (locus YHR027C, strain rpn1, active compounds read low): 0.94
- normalized growth (locus YHR030C, strain SLT2, active compounds read low): 1.02 and 1.05
- normalized growth (locus YHR079C, strain IRE1 (second series), active compounds read low): 1.02
- normalized growth (locus YHR079C, strain IRE1, active compounds read low): 1.05
- normalized growth (locus YHR094C, strain hxt1, active compounds read low): 1.02
- normalized growth (locus YHR129C, strain ARP1, active compounds read low): 1.01
- normalized growth (locus YHR142W, strain chs7, active compounds read low): 0.981
- normalized growth (locus YHR200W, strain rpn10, active compounds read low): 1.03
- normalized growth (locus YIL066C, strain RNR3, active compounds read low): 1.01
- normalized growth (locus YIL073C, strain SPO22, active compounds read low): 0.95
- normalized growth (locus YIL125W, strain kgd1, active compounds read low): 1.04
- normalized growth (locus YIR030C, strain dcg1, active compounds read low): 1.03
- normalized growth (locus YJL092W, strain hpr5, active compounds read low): 1.03
- normalized growth (locus YJL095W, strain BCK1 (second series), active compounds read low): 1.01
- normalized growth (locus YJL095W, strain BCK1, active compounds read low): 0.959 and 1.05
- normalized growth (locus YJL115W, strain asf1, active compounds read low): 1.01
- normalized growth (locus YJL129C, strain trk1, active compounds read low): 1.01
- normalized growth (locus YJL134W, strain LCB3, active compounds read low): 1.01
- normalized growth (locus YJL154C, strain vps35, active compounds read low): 1.01
- normalized growth (locus YJL164C, strain tpk1, active compounds read low): 1.03
- normalized growth (locus YJL166W, strain qcr8, active compounds read low): 1.02
- normalized growth (locus YJL168C, strain set2, active compounds read low): 1.01
- normalized growth (locus YJL187C, strain SWE1 (second series), active compounds read low): 0.975
- normalized growth (locus YJL187C, strain SWE1, active compounds read low): 0.987
- normalized growth (locus YJR043C, strain POL32, active compounds read low): 1.02
